POLI inh – blocks human DNA polymerase iota activity; Pol iota fluorescent replication assay, 10 min; Potency, µM (top dose mostly 115 µM), hits mostly inhibitors; hit rate 1% among 390,000
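Fluorescent replication assay read twice, at 0 min and 10 min after adding 50 nM (final) substrate. Enzyme (10 nM) and compounds were first incubated 15 min at room temperature; enzyme-free buffer wells were negative controls.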
Pol kappa inh – DNA polymerase kappa (human) inhibition | Q9UBT6 | purified Pol kappa, fluorescent DNA synthesis assay, 10 min | Potency, µM (series often up to 107 µM), usual class: inhibitors | hit rate 0.53% among 400,000 | AID 588579
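Pol kappa 10 nM + cpd, 15 min RT; start w/ substrate 50 nM final; fluorescence kinetic read, 0 and 10 min. Neg ctrl: buffer, no enzyme.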
TDP1 block – TDP1 (human) enzyme inhibition; Q9NUW8; AID 485290; recombinant TDP1, AlphaScreen DNA substrate cleavage; Potency, µM (top dose mostly 130 µM), actives largely listed as inhibitors; hit rate 0.28% among 350,000; further: nearly all actives have a fitted effect of over 40% in size
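AlphaScreen read-out: signal falls as enzyme removes the 3' tyrosine-FITC from a 5'-biotinylated DNA oligo (15 nM, 5 min, RT). Enzyme was E. coli-made recombinant Tdp1 at 1 nM, exposed to compound for 15 min beforehand; beads 10 ug/ml, 10 min.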
Pol beta inh – inhibitors of human DNA polymerase beta. Pol beta primer extension/strand displacement, fluorescence kinetic. hit rate 1.3% among 340,000. Potency, µM (titrated, usually from 114 µM), actives largely listed as inhibitors. P06746
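Enzyme-only controls used 10 nM Pol beta; buffer lacking enzyme served as negative control. Compound preincubated 15 min, then 50 nM substrate added; 0 and 10 min reads at room temperature.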
Pol eta inh – DNA polymerase eta (human) inhibition; Potency, µM (titrated, usually from 114 µM), most hits filed as inhibitors; recombinant Pol eta, fluorescent DNA replication assay; Q9Y253; AID 588591; hit rate 1.2% among 390,000
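Pol eta (10 nM) was preincubated with compounds for 15 min at room temperature, after which fluorescent replication substrate (50 nM final) was added to start the reaction. Fluorescence was read kinetically at 0 and 10 min.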
FEN1 inhibitor – inhibitors of human flap endonuclease 1. P39748. Recombinant FEN1 flap cleavage, fluorescence, 15 min. Potency, µM (series often up to 114 µM), actives largely listed as inhibitors. hit rate 0.35% among 390,000; further: nearly all actives have a fitted effect of over 65% in size
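Potency values derive from four-parameter Hill fits of normalized qHTS data. The reaction used 10 nM FEN1 preincubated 15 min at room temperature with compound, then 50 nM DNA substrate, read at 0 and 15 min.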
Numbers stand for hits; 0 = inactive; ? = inconclusive; - = no result shown. Compounds with a hit are over-represented: about 2.4% of the library has one in this group of screens. The call rests on the fitted dose curve; in most records, active means well fitted curve in the direction sought with a large enough effect; inconclusive means small, poorly fitted or top-dose-only effect, or another doubt; inactive means no such curve, though single readings can be large; an effect the other way counts as inactive or inconclusive.

SMILES	POLI inh	Pol kappa inh	TDP1 block	Pol beta inh	Pol eta inh	FEN1 inhibitor
CCOc1ccc(CCNC(=O)c2ccc(C)c(-n3cnc4cccnc43)c2)cc1	0	0	0	0	0	0
COc1ccccc1N(C(C)=O)C1=C(Cl)C(=O)c2ccccc2C1=O	-	-	-	-	50µM	-
Cc1ccc(C)c(Nc2nn3c(=O)c4cc5c(cc4nc3s2)OCO5)c1	0	0	0	0	?	0
Cc1ccc(C)n1-c1ccc(C(=O)NCC2CCCO2)cc1 (stereo unspecified)	?	0	0	40µM	?	0
O=C1C=C(c2ccccc2)C[C@H](c2cccs2)[C@H]1n1nnc([N+](=O)[O-])n1	0	0	0	0	?	0
CC(/C=N/NC(=O)c1ccc2nc(C)[nH]c2c1)=C\c1ccccc1	0	0	0	28µM	?	0
COc1ccc(C(c2c(C)[nH][nH]c2=O)c2c(C)[nH][nH]c2=O)cc1Br	?	0	0	0	0	0
C=CCOc1ccc(/C=C2\C(=N)N3N=C(S(=O)(=O)CC)SC3=NC2=O)cc1OC	?	0	0	0	40µM	0
CCOC(=O)C1CCCN(C(=O)c2ccc(CS(=O)(=O)c3ccc(C)cc3)o2)C1 (stereo unspecified)	32µM	0	0	?	18µM	0
CCCC1=NN2C(=N)/C(=C\c3ccc(SCc4ccco4)o3)C(=O)N=C2S1	20µM	28µM	-	13µM	3.5µM	?
O=S(=O)(Nc1ccccc1)c1ccc(-c2cnc(C3CC3)o2)cc1	79µM	0	0	0	0	0
CC(=O)c1ccc(NC(=O)CSc2ccc(-c3ccco3)nn2)cc1	45µM	0	?	28µM	?	0
COCCCNC(=O)c1cn(C)c(=O)c2c1c1ccccc1n2C	0	0	-	0	0	0
CC1=NN(c2ccccc2)C(=O)C1C(=O)c1cc([N+](=O)[O-])cc([N+](=O)[O-])c1 (stereo unspecified)	16µM	0	0	0	0	0
O=C(C=Cc1ccco1)c1ccco1	?	?	-	-	0	0
O=c1c(O[C@@H]2O[C@H](CO)C(O)C2O)c(-c2ccc(O)c(O)c2)oc2cc(O)cc(O)c12 (stereo partly specified)	35µM	25µM	0	-	?	?
CC12CCC(C/C1=N\N=C1\NC(=O)/C(=C\c3ccc(Cl)cc3)S1)C2(C)C (stereo unspecified)	0	0	0	0	50µM	?
C#CCOCCOCCOCCNc1nc(N2CCN(C(=O)Cn3cc(CCCN=C(N)N)nn3)CC2)nc(N2CCN(C(=O)[C@H](CCCCN)n3cc(CCCC)nn3)CC2)n1	?	0	0	-	0	0
COc1ccc2nc(N3CCCCC3)c(C#N)cc2c1	?	0	40µM	0	0	0
C=CCN=c1scc(-c2ccco2)n1/N=C/c1ccc(O)c(O)c1O	1.8µM	22µM	-	0	?	?
Cc1cc(C)c(NC(=O)CCS(=O)(=O)c2cc3c(cc2Cl)NC(=O)CO3)c(C)c1	0	0	0	0	0	0
COc1ccc(Nc2c3c(nc4ccc(NC(=O)c5cc(Cl)ccc5OC)cc24)CCCC3)cc1OC	?	0	0	?	0	0
O=C(CN1C(=O)C(=O)N(Cc2ccco2)C1=O)NC1CCCCC1	?	?	-	0	32µM	0
O=C(CSc1ccc2nnc(-c3cccs3)n2n1)N1CCCC1	0	0	0	45µM	0	0
Cc1ccc(-c2csc3nnc(SCC(=O)Nc4nsc(-c5ccccc5)n4)n23)cc1	0	0	0	0	0	0
SMILES	POLI inh	Pol kappa inh	TDP1 block	Pol beta inh	Pol eta inh	FEN1 inhibitor
COc1cc(C(c2c(C)[nH][nH]c2=O)c2c(C)[nH][nH]c2=O)ccc1OS(=O)(=O)c1ccccc1	10µM	0	0	0	0	0
c1coc(CNc2nc(-c3cccs3)nc3ccccc23)c1	-	-	0	-	-	-
CCc1ccc(S(=O)(=O)c2nnn3c2nc(NCc2cccc(OC)c2)c2cc(Cl)ccc23)cc1	0	0	0	0	0	0
O=C(N/N=C/c1oc(O)c2ccccc12)c1ccccc1O	0	0	0	0	0	0
O=c1oc2c(-c3ccc([N+](=O)[O-])cc3)cc(O)cc2s1	50µM	?	0	?	?	0
COc1ccc(CCNC(=O)C2c3ccccc3C(=O)N2Cc2ccccc2)cc1OC (stereo unspecified)	0	0	0	0	0	0
O=C(Cn1c(=O)nc(-c2ccccc2)c2ccccc21)Nc1cccc(C(F)(F)F)c1	0	0	0	0	0	0
